In the library only some 4.1% were active in any assay of this set; here they are far more common.
DAX1 inh-1 = NR0B1 (DAX1) inhibition. HEK293 Gal4-DAX1 luciferase reporter, luminescence. inhibition, % at 6.75 µM. hit rate 0.99% among 340,000. AID 504766;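 active means inhibition above the mean over all tested compounds plus 3 SD, cut at about 4.2% in these data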;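 further: inhibition shows as a rise in luminescence from relieved DAX1 repression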
Target sequence (P51843 207-470 limits assumed): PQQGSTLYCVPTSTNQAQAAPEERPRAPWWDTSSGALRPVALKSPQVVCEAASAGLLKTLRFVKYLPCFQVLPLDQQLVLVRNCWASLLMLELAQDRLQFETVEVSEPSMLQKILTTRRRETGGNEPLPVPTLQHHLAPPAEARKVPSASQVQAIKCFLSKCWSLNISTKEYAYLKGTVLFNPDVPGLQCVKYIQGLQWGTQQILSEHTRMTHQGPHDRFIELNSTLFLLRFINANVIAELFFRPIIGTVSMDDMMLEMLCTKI
DAX1 inh-2 = DAX1 (NR0B1) inhibition, primary screen. AID 652010. HEK293T StAR-luciferase reporter, SF-1/DAX-1 repression relief. inhibition, % at 6.8 µM. hit rate 1.1% among 370,000;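 active means inhibition above the mean over all tested compounds plus 3 SD, cut at about 3.6% in these data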;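 further: higher inhibition means more luminescence from relief of DAX-1 repression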
hgDAF-12 ag = agonists of H. glycines DAF-12 nuclear receptor. AID 687014. hit rate 1.8% among 370,000. HEK293 GAL4-hgDAF12 UAS-luciferase reporter, agonist luminescence; normalized to butyrate control. activation, % at 6.8 µM;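 active means activation above a cutoff set at the mean of all screened compounds plus 3 SD, cut at about 10% in these data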
hcDAF-12 act = H. contortus DAF-12 activation, primary screen | activation, % at 6.8 µM | HEK293 hcDAF-12 lit1-tk-luc reporter, luminescence; 0% DMSO, 100% Δ7-dafachronic acid | AID 652067 | hit rate 1.4% among 370,000;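 active means activation above the mean of all tested compounds plus 3 SD, cut at about 5.5% in these data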
ssDAF12 agonist = S. stercoralis DAF-12 activation, primary screen | HEK293 ssDAF-12/GRIP1 lit1-tk-luc reporter, luminescence; % of 3 µM dafachronic acid response | activation, % at 6.8 µM | AID 652126 | hit rate 1% among 370,000;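 active means activation above the mean over all tested compounds plus 3 SD, cut at about 0.9% in these data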
Each line names hits and unclear results; the compound was inactive in the other large screens.

COC1CCN(C(=O)C2CCC(=O)N(C3CCCCCC3)C2)CC1 (stereo unspecified)	hcDAF-12 act 6.3
Cc1ccc(O)c(C(=O)CC(=O)c2ccc(Cl)cc2)c1	hgDAF-12 ag 11
Cc1ccc(C2=N/C(=C/N3CCOCC3)C(=O)O2)cc1	none
O=C(Cc1ccc(Cl)cc1)c1ccc(O)cc1	DAX1 inh-1 4.9
COC(=O)C1CN(Cc2cn(Cc3ccc(Cl)cc3)nn2)CCS(=O)(=O)N1Cc1ccc(F)cc1 (stereo unspecified)	none (no result: DAX1 inh-1)
Cc1ccc(S(=O)(=O)Nc2ccccn2)c(C)c1	none
C/C(=N/NC(=O)c1ccco1)c1cccc(NC(=O)c2ccc(C)s2)c1	hgDAF-12 ag 12
O=C(CSc1ccccc1)Nc1cc(S(=O)(=O)N2CCOCC2)ccc1N1CCOCC1	DAX1 inh-1 4.3
Oc1ccc(O)c(Cc2nc3ccccc3s2)c1	none
CC1CCCCC1=NNC(=O)c1ccccc1 (stereo unspecified)	DAX1 inh-1 5.9, DAX1 inh-2 4.1
COc1ccc(NC(=O)Nc2ccc3c(c2)C(=O)N([C@H](C)CO)C[C@H](C)[C@@H](CN(C)S(=O)(=O)c2ccc(OC)cc2)O3)cc1	DAX1 inh-1 6.4
CC(C)n1c(CCC(=O)O)ccc1-c1ccccc1	DAX1 inh-1 4.3
CC(C)c1ccc(/C=N/NC(=O)C2CCCC2)cc1	hcDAF-12 act 6.0
Cc1ccc(N2NC(C)(c3cccs3)NC2=S)cc1 (stereo unspecified)	DAX1 inh-1 4.3
CCCCCC[C@H](CC)CN(C(=O)Oc1ccccc1)c1ccccc1	none (no result: DAX1 inh-1)
Fc1ccccc1CSc1nnc(-c2cccs2)o1	DAX1 inh-2 3.7, hgDAF-12 ag 11.2
COC(=O)Cc1ccc2c3ccccc3n(C)c2c1	hcDAF-12 act 5.8
COC(=O)[C@H](CC(C)C)N(CCc1cn(Cc2ccc(C)cc2)nn1)S(=O)(=O)c1ccc(F)cc1Br	none (no result: DAX1 inh-1)
CCOC(=O)CSc1nnc2c3ccccc3n(C)c2n1	none
COc1ccc(-n2c(SCC(N)=O)nnc2-c2ccco2)cc1	DAX1 inh-1 4.5
CC(=O)N1C[C@H]2CON(C)[C@H]2C[C@H]1c1ccccc1Br	ssDAF12 agonist 1.1
Cc1cc(C)c(S(=O)(=O)Nc2ccccn2)c(C)c1	DAX1 inh-1 4.3
CC1S/C(=N/N=C/c2ccco2)N(Cc2ccccc2)C1=O (stereo unspecified)	none (no result: DAX1 inh-1)
CN1CCCN(C(=O)CSc2nnc(-c3cccnc3)n2C2CCCCC2)CC1	none (no result: DAX1 inh-1)
COC(=O)[C@H](Cc1ccccc1)NC(=O)[C@H]1O[C@@H](n2cnc3c(=O)[nH]c(N)nc32)[C@H](O)[C@@H]1O	none (no result: DAX1 inh-1)
O=C(CN1CCOCC1)NN1CC(=O)N(c2ccc(Cl)cc2)CC1=O	DAX1 inh-1 5.6
CC(C)[C@@H]1NC(=O)[C@H]2C[C@@]3(c4ccccc4)c4ccccc4N[C@H]3N2C1=O	none (no result: DAX1 inh-1)
CCc1cc2ccccc2nc1Cl	DAX1 inh-1 6.1
Cc1cc(C(F)(F)F)c(C#N)c(SCC(=O)Nc2nc3ccccc3s2)n1	none
O=C(Cn1c(=O)[nH]c2ccsc2c1=O)NC1CCCCCC1	DAX1 inh-1 7.3
O=C(Nc1nc2ccccc2s1)c1ccc(OCC2CCCO2)cc1 (stereo unspecified)	none
COc1ccc(Cc2c(-c3cccc(Br)c3)nc3cc(C)c(Br)c(C)n23)c(C)c1	none (no result: DAX1 inh-1)
COc1cc(NC(=O)[C@@H]2CCCN(S(=O)(=O)c3cccc4cccnc34)C2)cc(OC)c1OC	none
CC(C)Cn1c(Br)nc2c1c(=O)n(CCC#N)c(=O)n2C	DAX1 inh-1 4.3
CCOc1ccc(/C=N/NC(=O)Cc2ccccc2)cc1CN1CC2CC(C1)c1cccc(=O)n1C2 (stereo unspecified)	none
COCCn1c(C)cc(C(=O)COC(=O)c2ccc(Br)o2)c1C	DAX1 inh-1 5.4
O=C(CCl)Nc1c2c(nn1-c1ccccc1)CSC2	none
Cc1cc(CNC(=O)c2ccc3nc(Cc4ccccc4F)oc3c2)nn1C	hgDAF-12 ag 12
O=C(O)C1C2C=CC(C2)C1C(=O)N1CCc2ccccc21 (stereo unspecified)	hcDAF-12 act 5.6
CCOC(=O)c1ccc(N/C=C/C(=O)c2ccc(OC)cc2)cc1	none
COCCN(Cc1cc2cc(C)ccc2n2nnnc12)C(=S)Nc1ccc(OC)cc1	none
CCn1c(SCC(=O)OC(C)C)nnc1-c1ccccc1OC	ssDAF12 agonist 1.1
COC(=O)N/N=C(\CCC(=O)O)c1cccs1	none
C=CCn1c(SC(C)C#N)nc2sc(CC)cc2c1=O (stereo unspecified)	none
CCN(CC)c1ccc(NC(=S)Nc2ccc(F)cc2)cc1	hgDAF-12 ag 12
Cn1cc(Br)c(C(=O)NNC(=O)c2ccccc2)n1	none
Cn1c(O)c(N=Nc2ccccc2)c2ccccc21	ssDAF12 agonist 1.2
COc1cc(C(=O)Nc2nnc(CC(=O)NCc3ccccc3)s2)cc(OC)c1OC	DAX1 inh-1 4.2
O=C(CC1SC(=Nc2ccccc2)N(CCO)C1=O)Nc1ccccc1 (stereo unspecified)	none
O=[N+]([O-])c1ccc(CSc2nc3ccccc3o2)cc1	DAX1 inh-2 3.6, hgDAF-12 ag 11.8
CC(=O)Nc1cc(C)nn1-c1nc2ccccc2s1	none
c1nc(NCC2CCOC2)c2cc(-c3ccc4c(c3)OCO4)ccc2n1 (stereo unspecified)	none (no result: DAX1 inh-1, DAX1 inh-2)
COc1ccccc1-c1cccc([C@@H]2C[C@H]3[C@H](CON3C)CN2C(C)=O)c1	DAX1 inh-2 3.7
O=C(O)c1cc(NC(=O)c2ccc(Cl)c([N+](=O)[O-])c2)cc(C(=O)O)c1	none
O=C(COC(=O)/C=C/c1ccc(C(F)(F)F)cc1)NC1CCS(=O)(=O)C1 (stereo unspecified)	none
O=C(COC(=O)c1cc[n+]([O-])cc1)Nc1ccc([N+](=O)[O-])cc1	none
O=C(COC(=O)c1ccc(F)cc1F)Nc1cccc(S(=O)(=O)N2CCOCC2)c1	DAX1 inh-2 3.6
CC(C)C[C@@H]1NC(=O)[C@H]2C[C@@]3(C)c4ccccc4N[C@H]3N2C1=O	none (no result: DAX1 inh-1)
C/C(=N\Nc1nnc2c3ccccc3n(C)c2n1)c1ccc(C)o1	none
COc1ccc(/C=C2\S/C(=N/S(=O)(=O)c3cccs3)NC2=O)cc1	none
COCc1nnc(NS(=O)(=O)c2ccccc2)s1	none
CCN(CC)C(=S)SCC(=O)c1ccc(F)cc1	ssDAF12 agonist 1.1
Cc1ccc(C(=O)Nc2ccc(N3CCN(S(C)(=O)=O)CC3)cc2)cc1C	none (no result: DAX1 inh-1)
Cc1[nH]nc(Nc2ccc(Br)cc2)c1[N+](=O)[O-]	DAX1 inh-1 5.6, hgDAF-12 ag 11.9, ssDAF12 agonist 1.3

Bioassay records deposited in PubChem by The Scripps Research Institute Molecular Screening Center.
